# Bioassay records from PubChem.
# Tb PFK inh: blocks T. brucei phosphofructokinase | O15648 | T. brucei PFK, ADP-Glo luminescence | Potency, µM (titrated, usually from 57.5 µM), for inactives: at the highest dose activity, negative = inhibition, usual class: inhibitors | hit rate 0.17% among 330,000 | AID 485367;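 also: potency is read from the fitted curve at half-maximal effect; 0% = uninhibited 1x PFK enzyme wells and -100% = no-enzyme wells; nearly all actives have a fitted effect of over 60% in size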
# Target sequence (O15648 whole entry, looked up): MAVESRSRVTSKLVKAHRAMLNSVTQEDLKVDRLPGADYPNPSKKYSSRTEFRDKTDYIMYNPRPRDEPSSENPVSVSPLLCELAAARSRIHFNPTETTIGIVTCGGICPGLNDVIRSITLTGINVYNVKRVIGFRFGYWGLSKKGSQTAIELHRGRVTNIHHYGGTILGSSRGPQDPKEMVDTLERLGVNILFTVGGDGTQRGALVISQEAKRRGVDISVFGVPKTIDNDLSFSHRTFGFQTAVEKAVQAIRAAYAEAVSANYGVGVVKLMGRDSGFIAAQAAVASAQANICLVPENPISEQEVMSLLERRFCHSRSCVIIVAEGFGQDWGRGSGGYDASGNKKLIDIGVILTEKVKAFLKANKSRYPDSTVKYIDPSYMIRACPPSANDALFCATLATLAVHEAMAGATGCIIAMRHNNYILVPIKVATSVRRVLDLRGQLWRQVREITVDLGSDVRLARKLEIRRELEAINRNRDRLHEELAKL
#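 Activity is normalized to no-enzyme wells (full inhibition) and 1.25 nM enzyme wells (no inhibition). Reaction: 0.5 mM F6P, 0.1 mM ATP, 45 min RT, ADP-Glo luminescence; concentration-response curves fitted and classed by quality.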
# Chronic BCR inh: inhibitors of chronic active B-cell receptor signaling | ABC-DLBCL IkBa-CBG/CBR reporter, luminescence ratio, 4 h | hit rate 0.05% among 340,000 | Potency, µM (highest dose often 46.1 µM), for the others: at the highest dose activity change, negative = inhibition, actives largely listed as inhibitors | AID 493014; active = well fitted inhibition curve with a large enough effect in the signal ratio, with a control signal flat, not every such curve was filed as active; inconclusive = small, poorly fitted or top-dose-only effect, or effect the other way, or a change in a side signal; the % refers to the signal ratio;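 also: potency is read from the fitted curve at half-maximal effect; plate controls were basal doxycycline-induced cells for no effect and cells given 10 µM MG132 for full effect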
#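 TMD8 human ABC-DLBCL cells with doxycycline-inducible IκBα–green luciferase fusion and unfused red luciferase, in 0.5% FBS medium; compounds up to 46 uM, 4 h at 37C. Green/red luminescence ratio, filter-overlap corrected, fitted to concentration-response curves.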
# TCR activator: activators of T cell receptors; primary human leukocytes, anti-CD3, IL-2 HTRF, 48 h; AID 504894; Potency, µM (doses to about 9.22 µM), without a hit: at the highest dose activation of IL-2 secretion, most hits filed as activators; 330,000 tested, under 10 active; also: % of control where 0% means no effect
#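 Primary human leukocytes receive a-CD3 beads and test compound and are incubated 48 hr. Secreted IL-2 is then assayed by HTRF, measuring 665nm acceptor emission after 320nm excitation of the europium donor.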
# ASM inhibitor: blocks human secretory acid sphingomyelinase | Potency, µM (doses to about 57.5 µM), inactives show at the highest dose activity change, negative = inhibition, hits mostly inhibitors | P17405 | placental ASM, HMU-PC fluorogenic substrate, 60 min | hit rate 0.006% among 340,000 | AID 504937; also: potency is read from the fitted curve at half-maximal effect
#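 Human placenta-derived ASM enzyme was preincubated with compound for 10 minutes at room temperature, then given fluorogenic substrate HMU-PC0 (9 uM final) for 60 minutes at 37 °C; a pH 10 stop preceded fluorescence reading at Ex 386/Em 447 nm.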
# CCT modulator: changes cytosolic chaperonin activity; purified chaperonin ATPase assay, HTRF ADP detection, 30 min; activity change, % (test concentration not listed), hits read low; hit rate 0.3% among 360,000; AID 651819; in the data active = activity change below about -30%; also: % is scaled to controls: 0 for no effect and ±100 for the full control effect
#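 Enzyme 40 or 20 nM (batch-dependent) in Tris pH 7.4/KCl/MgCl2/DTT; cpd 76 uM single point; ATP 10 uM; 30 min 37 °C; Transcreener ADP HTRF detection, 30 min RT; ratio 665/615.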
# Active calls of the source: *; i = inactive; ? = inconclusive; nt = no result shown; [ ] = remark or other dose. Hits are enriched below; roughly 0.49% of the tested compounds scored in any of these assays. Unless noted, calls follow the shape of the dose curve; as a rule, active = well fitted curve in the direction sought with a large enough effect; inconclusive = small, poorly fitted or top-dose-only effect, or another doubt; inactive = no such curve, though single readings can be large; an effect the other way counts as inactive or inconclusive.
SMILES,Tb PFK inh,Chronic BCR inh,TCR activator,ASM inhibitor,CCT modulator
Cc1ccc(C(=O)Nc2ccccc2C(=O)NC(Cc2ccccc2)C(=O)O)cc1 (stereo not drawn),-1%,?,4%,7%,-4
Cc1cc(OCC(=O)N2C[C@H]3C[C@@H](C2)c2cccc(=O)n2C3)c2c(C)c(C)c(=O)oc2c1,-2%,-1%,3%,1%,-59*
CCC1C(c2cc(OC)c(OC)c(OC)c2)c2cc3c(cc2OC1N1CCCC1)OCO3 (stereo not drawn),nt,nt,-8%,0%,-2
C=C1[C@@H](OC(C)=O)[C@]23C[C@@H]1[C@@H](OC(C)=O)CC2[C@]12C4C[C@H]3[C@H]1N(CC)C[C@]4(C)CC[C@@H]2O (stereo partly drawn),nt,nt,-7%,-2%,-68*
Cc1ccc(-n2nc(C)c(C3C(C#N)=C(N)Oc4c3c(=O)oc3ccccc43)c2Cl)cc1 (stereo not drawn),-6%,?,nt,nt,nt
CC1CCCN(c2nc(N(C)c3ccccc3)nc(N)c2[N+](=O)[O-])C1 (stereo not drawn),3%,?,-4%,-16%,-3
O=C1CN=C(c2ccccc2)c2ccccc2N1,-1%,-2%,-4%,2%,-53*
O=P(O)(O)/C=C(\Cl)c1ccccc1,20%,-4%,-1%,22µM*,0
Cc1cccc(-n2c(O)c(/C=C3/C(c4ccccc4)=Nc4ccccc43)c(=O)[nH]c2=O)c1,-16%,?,1%,-17%,-44*
COc1ccc(N2C(=O)CC(N3CC=C(c4ccccc4)CC3)C2=O)cc1 (stereo not drawn),4%,5%,-5%,-6%,-61*
CCOC(=O)[C@]12Cc3cc(OC)ccc3[C@H]1N(C(C)C)C(=O)c1cc(OC)ccc12,nt,nt,nt,nt,1
Cc1ccc(S(=O)(=O)Cc2ccc(C(=O)N3CCN(c4cccc(C)c4C)CC3)o2)cc1,0%,13µM*,6%,-7%,0
CSc1ccc(Cl)c(C(=O)OCC(=O)N2CCN(C(=O)c3ccco3)CC2)c1,?,?,1%,3%,2
CCOC(=O)C1CCN(/C=C2/C(=O)NC(=S)N(c3cccc(OC)c3)C2=O)CC1,9%,1%,-11%,5%,-42*
C=C(C)CC1(CC)C(=O)NC(=S)NC1=O,nt,nt,0%,7%,-3
Cc1ccc(/C=N/Nc2nc(Cl)c(Cl)cc2Cl)s1,0%,?,1%,25%,-2
N#CC(C#N)=Cc1ccc(N2CCCC2)cc1,-2%,0%,-1%,-2%,-46*
CC(C)CCNC(=O)Cn1c(=O)oc2cc(S(=O)(=O)N3CCc4ccccc43)ccc21,6%,?,2%,-3%,-3
CC(=O)O[C@H]1CCC2C3CC[C@H]4[C@@H](O)[C@H](O)CC[C@]4(C)C3CC[C@@]21C (stereo partly drawn),nt,nt,-3%,-1%,0
CCCN1C2CCCC1CC(NC(C)=O)C2 (stereo not drawn),1%,18%,5%,2%,-33*
O=C(O)c1cccc2c1NC(c1cccc([N+](=O)[O-])c1)C1CC(Sc3ccccc3[N+](=O)[O-])C(Cl)C21 (stereo not drawn),7%,?,-4%,3%,-46*
Clc1ccc(OCC#CCN2CCCC2)cc1,-10%,10%,nt,-2%,-34*
Cc1cccc(C)c1-n1nnnc1C(c1ccccc1OC(F)(F)F)N1CCC(n2c(=O)[nH]c3ccccc32)CC1 (stereo not drawn),nt,nt,nt,nt,1
O=C(Nc1cccc(-c2csc(Nc3ccccc3)n2)c1)c1ccccc1,0%,?,-4%,-13%,-1
COP(=O)(C#Cc1ccccc1)C(O)c1ccc(Br)cc1 (stereo not drawn),-5%,-9%,0%,-1%,-105*
O=C(c1ccc(Cl)cc1)C1CCCN(Cc2ccc3ncccc3c2)C1 (stereo not drawn),-16%,1%,-1%,-3%,0
Cc1ccc(CCN2CC(C(=O)N3CCC4(CC3)OCCO4)CC2=O)cc1 (stereo not drawn),-2%,0%,1%,4%,-64*
CC(C)C1C(C#N)=C(N)Oc2c1c(=O)oc1ccccc21 (stereo not drawn),nt,nt,nt,nt,1
